Screen size: about 5,500 compounds; about 2,000 (36%) were called active. Not shown: some 18% with an inconclusive outcome. Rule as the data show it: active = normalized growth mostly below about 0.91 (no sharp cut-off); inconclusive = no clear call, values can overlap the other calls; inactive = mostly above about 0.92. The list shows a part of the results.
Experiment: chemical genetic growth profiling, strain panel (AID 1159580);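 also: tested at 20 µM; growth read once vehicle control cultures reached saturation at 30 °C; 1 = growth at the plate median or of vehicle wells; lower values mean less growth of the strain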
Conditions: growth OD

Measured: normalized growth

NC(Cc1c[nH]c2ccccc12)C(=O)O (configuration not stated)
inactive: S. cerevisiae deletion strains, locus YJR075W, strain HOC1, stronger effect = lower value 1 | S. cerevisiae deletion strains, locus YKL009W, strain mrt4, stronger effect = lower value 1.01 | S. cerevisiae deletion strains, locus YKL068W, stronger effect = lower value 0.99 | S. cerevisiae deletion strains, locus YKL085W, strain MDH1 (second series), stronger effect = lower value 1.02 | S. cerevisiae deletion strains, locus YKL085W, strain MDH1, stronger effect = lower value 1.02 | S. cerevisiae deletion strains, locus YKL160W, strain elf1, stronger effect = lower value 1.02 | S. cerevisiae deletion strains, locus YKL190W, strain CNB1, stronger effect = lower value 0.989 | S. cerevisiae deletion strains, locus YKR001C, strain vps1, stronger effect = lower value 1 | S. cerevisiae deletion strains, locus YKR026C, strain gcn3, stronger effect = lower value 1.02 | S. cerevisiae deletion strains, locus YKR091W, strain srl3, stronger effect = lower value 1.02 | S. cerevisiae deletion strains, locus YLL001W, strain dnm1, stronger effect = lower value 1.02 | S. cerevisiae deletion strains, locus YLL026W, stronger effect = lower value 1.02 | S. cerevisiae deletion strains, locus YLL041C, strain sdh2, stronger effect = lower value 1.01 | S. cerevisiae deletion strains, locus YLR027C, strain aat2, stronger effect = lower value 1.01 | S. cerevisiae deletion strains, locus YLR039C, strain RIC1, stronger effect = lower value 0.991 | S. cerevisiae deletion strains, locus YLR058C, strain SHM2, stronger effect = lower value 0.975 | S. cerevisiae deletion strains, locus YLR102C, strain apc9, stronger effect = lower value 0.992 | S. cerevisiae deletion strains, locus YLR113W, strain HOG1, stronger effect = lower value 0.969 | S. cerevisiae deletion strains, locus YLR221C, strain rsa3, stronger effect = lower value 1.01 | S. cerevisiae deletion strains, locus YLR258W, strain gsy2, stronger effect = lower value 1.01 | S. cerevisiae deletion strains, locus YLR262C, strain YPT6 (second series), stronger effect = lower value 1.03 | S. cerevisiae deletion strains, locus YLR262C, strain YPT6, stronger effect = lower value 0.962 | S. cerevisiae deletion strains, locus YLR268W, strain sec22, stronger effect = lower value 1.02 | S. cerevisiae deletion strains, locus YLR320W, strain mms22, stronger effect = lower value 0.995 | S. cerevisiae deletion strains, locus YLR330W, strain CHS5, stronger effect = lower value 0.99 | S. cerevisiae deletion strains, locus YLR342W, strain FKS1 (second series), stronger effect = lower value 1.03 | S. cerevisiae deletion strains, locus YLR342W, strain FKS1, stronger effect = lower value 1.02 | S. cerevisiae deletion strains, locus YLR357W, strain rsc2, stronger effect = lower value 1.04 | S. cerevisiae deletion strains, locus YLR370C, strain arc18, stronger effect = lower value 1.02 | S. cerevisiae deletion strains, locus YLR371W, strain rom2, stronger effect = lower value 0.991 | S. cerevisiae deletion strains, locus YLR384C, strain iki3, stronger effect = lower value 1.02 | S. cerevisiae deletion strains, locus YLR418C, strain cdc73, stronger effect = lower value 1.04 | S. cerevisiae deletion strains, locus YML016C, strain PPZ1, stronger effect = lower value 0.989 | S. cerevisiae deletion strains, locus YML032C, strain rad52, stronger effect = lower value 0.992 | S. cerevisiae deletion strains, locus YML120C, strain ndi1, stronger effect = lower value 1.01 | S. cerevisiae deletion strains, locus YML124C, strain tub3, stronger effect = lower value 0.997 | S. cerevisiae deletion strains, locus YMR058W, strain fet3, stronger effect = lower value 1.02 | S. cerevisiae deletion strains, locus YMR078C, strain ctf18, stronger effect = lower value 0.979 | S. cerevisiae deletion strains, locus YMR125W, strain sto1, stronger effect = lower value 1.03 | S. cerevisiae deletion strains, locus YMR129W, stronger effect = lower value 1.02 | S. cerevisiae deletion strains, locus YMR205C, strain PFK2, stronger effect = lower value 1.03 | S. cerevisiae deletion strains, locus YMR223W, strain ubp8, stronger effect = lower value 1 | S. cerevisiae deletion strains, locus YMR231W, strain pep5, stronger effect = lower value 1.02 | S. cerevisiae deletion strains, locus YMR263W, strain SAP30, stronger effect = lower value 0.983 | S. cerevisiae deletion strains, locus YMR307W, strain GAS1, stronger effect = lower value 1.08 | S. cerevisiae deletion strains, locus YNL067W, strain RPL9B, stronger effect = lower value 0.992 | S. cerevisiae deletion strains, locus YNL071W, strain lat1, stronger effect = lower value 1.02 | S. cerevisiae deletion strains, locus YNL128W, strain TEP1, stronger effect = lower value 0.975 | S. cerevisiae deletion strains, locus YNL153C, strain GIM3, stronger effect = lower value 0.992 | S. cerevisiae deletion strains, locus YNL183C, strain NPR1, stronger effect = lower value 0.941 | S. cerevisiae deletion strains, locus YNL209W, strain ssb2, stronger effect = lower value 1.03 | S. cerevisiae deletion strains, locus YNL233W, strain BNI4, stronger effect = lower value 0.999 | S. cerevisiae deletion strains, locus YNL248C, strain rpa49, stronger effect = lower value 1.02 | S. cerevisiae deletion strains, locus YNL250W, strain rad50, stronger effect = lower value 0.975 | S. cerevisiae deletion strains, locus YNL271C, strain bni1, stronger effect = lower value 1.01 | S. cerevisiae deletion strains, locus YNL298W, strain CLA4, stronger effect = lower value 0.995 | S. cerevisiae deletion strains, locus YNL307C, strain MCK1, stronger effect = lower value 0.991 | S. cerevisiae deletion strains, locus YNL322C, strain KRE1 (second series), stronger effect = lower value 1.02 | S. cerevisiae deletion strains, locus YNL322C, strain KRE1, stronger effect = lower value 0.989 | S. cerevisiae deletion strains, locus YNR049C, strain mso1, stronger effect = lower value 1.02 | S. cerevisiae deletion strains, locus YNR052C, strain pop2, stronger effect = lower value 0.991 | S. cerevisiae deletion strains, locus YOL006C, strain TOP1, stronger effect = lower value 1.03 | S. cerevisiae deletion strains, locus YOL012C, strain htz1 2.02 | S. cerevisiae deletion strains, locus YOL147C, strain pex11, stronger effect = lower value 0.998 | S. cerevisiae deletion strains, locus YOR001W, strain rrp6, stronger effect = lower value 0.992 | S. cerevisiae deletion strains, locus YOR061W, strain CKA2, stronger effect = lower value 0.973 | S. cerevisiae deletion strains, locus YOR069W, strain VPS5, stronger effect = lower value 0.991 | S. cerevisiae deletion strains, locus YOR070C, strain gyp1, stronger effect = lower value 1.02 | S. cerevisiae deletion strains, locus YOR080W, strain dia2, stronger effect = lower value 1.02 | S. cerevisiae deletion strains, locus YOR083W, strain WHI5, stronger effect = lower value 1.01 | S. cerevisiae deletion strains, locus YOR106W, strain vam3, stronger effect = lower value 1 | S. cerevisiae deletion strains, locus YOR136W, strain idh2, stronger effect = lower value 0.992 | S. cerevisiae deletion strains, locus YOR144C, strain elg1, stronger effect = lower value 1 | S. cerevisiae deletion strains, locus YOR184W, strain ser1, stronger effect = lower value 1 | S. cerevisiae deletion strains, locus YOR231W, strain MKK1, stronger effect = lower value 0.946 | S. cerevisiae deletion strains, locus YOR265W, strain rbl2, stronger effect = lower value 1.01 | S. cerevisiae deletion strains, locus YOR270C, strain vph1, stronger effect = lower value 1.04 | S. cerevisiae deletion strains, locus YOR290C, strain snf2, stronger effect = lower value 1.01 | S. cerevisiae deletion strains, locus YOR316C, strain cot1, stronger effect = lower value 0.981 | S. cerevisiae deletion strains, locus YPL051W, strain arl3, stronger effect = lower value 1.01 | S. cerevisiae deletion strains, locus YPL055C, strain LGE1, stronger effect = lower value 0.981 | S. cerevisiae deletion strains, locus YPL078C, strain atp4, stronger effect = lower value 1.01 | S. cerevisiae deletion strains, locus YPL106C, strain sse1, stronger effect = lower value 1.02 | S. cerevisiae deletion strains, locus YPL240C, strain hsp82, stronger effect = lower value 1.02 | S. cerevisiae deletion strains, locus YPL241C, strain CIN2, stronger effect = lower value 0.995 | S. cerevisiae deletion strains, locus YPL256C, strain CLN2, stronger effect = lower value 0.963 | S. cerevisiae deletion strains, locus YPR119W, strain clb2, stronger effect = lower value 0.996 | S. cerevisiae deletion strains, locus YPR141C, strain kar3, stronger effect = lower value 0.985 | S. cerevisiae deletion strains, locus YPR163C, strain tif3, stronger effect = lower value 0.998 | S. cerevisiae deletion strains, locus YPR167C, strain met16, stronger effect = lower value 1 | S. cerevisiae deletion strains, strain wtn01, stronger effect = lower value 0.984 | S. cerevisiae strains, strain wild type, stronger effect = lower value 0.997
